Test results from PubChem BioAssay (EPA / NIEHS).
Inconclusive results are not listed. Calls of active or inactive are those of the source. Rule for the calls: active = hit-call score of the fitted dose curve at least 0.9, where 1 is the maximum; inconclusive = response in the unintended direction; inactive = score below 0.9.

read-out: alkyl and aryl transferase (GSTA2), GSTA2 (gene 2939); test: CLD_GSTA2_24hr: CellzDirect (CLD) Gene Expression Assay for alkyl and aryl transferase (GSTA2) at 24 hours (AID 2283693)
Method: CLD_24hr is a cell-based, multiplexed-readout assay that uses hepatocyte, a human liver primary cell, with measurements taken at 24 hours after chemical dosing in a 96-well plate.CLD_GSTA2_24hr is one of 16 assay component(s) measured or calculated from the CLD_24hr assay. It is designed to make measurements of mRNA induction, a form of inducible reporter, as detected with chemiluminescence signals by Quantitative Nuclease Protection Assay (qNPA) technology.Data from the assay component CLD_GSTA2_24hr was analyzed at the endpoint, CLD_GSTA2_24hr, in the positive analysis fitting direction relative to DMSO as the negative control and baseline of activity. Using a type of inducible reporter, gain-of-signal activity can be used to understand changes in the reporter gene as they relate to the gene GSTA2. Furthermore, this assay endpoint can be referred to as a primary readout. To generalize the intended target to other relatable targets, this assay endpoint is annotated to the transferase intended target family, where subfamily is alkyl and aryl transferase.
Human hepatocyte cultures were treated daily for two consecutive days with fresh dosing solutions containing appropriate concentrations of the 320 ToxCast chemicals (chemical identities were blinded to CellzDirect and other ToxCast collaborators), vehicle control (0.2% DMSO), and positive control inducers as summarized in Table 1. Due to the large number of treatment groups and chemicals examined, the ToxCast chemicals were divided into two groups (spanning two independent cultures of hepatocytes from separate donor preparations (Hu778: ToxCast plates 1 and 2; Hu776: ToxCast plates 3 and 4). Each preparation of human hepatocyte cultures was treated with respective vehicle control, medium only control, set of six positive controls/reference chemicals for the five hepatic receptor pathways, and a subset of eight of the ToxCast chemicals (indoxacarb, pyrithiobac-sodium, norflurazon, cyhalofop-butyl, methomyl, thiram, acetochlor, and propiconazole). These replicate data, coupled with internal replicates designed within the blinded ToxCast chemical library, provided additional data to evaluate interindividual differences between hepatocyte preparations and their potential impact on chemical profiles.Cell morphology and integrity were evaluated using phase-contrast microscopy as an indicator of hepatocyte cell health (Tyson & Green, 1987). Cultures for each treatment group (i.e., media, vehicle [0.2% DMSO], positive control inducers [multiple concentrations], and the ToxCast chemicals [multiple concentrations]) were observed and cell morphology was assessed relative to vehicle control cultures at each harvest time point (0, 6, 24, or 48 h). […] Images were evaluated at the conclusion of the study to assess changes in cell integrity and account for the effects of chemical exposure on uncharacteristic changes in concentration-dependent gene expression profiles. The results from these determinations of apparent cytotoxicity were annotated (yes/no) alongside the corresponding qNPA data for reference.At the conclusion of each treatment period, hepatocyte cultures (96-well) were washed with 1 volume of HBSS, lysed by addition of 25 ul ArrayPlate lysis buffer (HTG, Tucson, AZ), and 70 ul/well of Denaturation Oil, denatured by incubation at 95C for 10 min, and frozen at approximately -70C until analysis by nuclease protection assay (qNPA) (Roberts et al., 2007). For qNPA analysis, cell lysates were thawed at 50C for approximately 30 min, qNPA probes were added, and samples were incubated at 95C for 10 min to begin the detection process by denaturing the target RNA, dissociating the duplexes and secondary structure hybridization. At the conclusion of the hybridization period, S1 nuclease reagent was added to each sample to digest all nonprotected nucleotides at 50C for 60-90 min. […]

| SMILES | outcome |
| --- | --- |
| CCCOC(=O)NCCCN(C)C | inactive |
| CCNc1nc(N)nc(Cl)n1 | inactive |
| c1ccc(Nc2ccccc2)cc1 | inactive |
| COC(=O)c1c(Cl)nn(C)c1S(=O)(=O)NC(=O)Nc1nc(OC)cc(OC)n1 | inactive |
| CC(C)(c1ccc(O)cc1)c1ccc(O)cc1 | inactive |
| CCCN(CCC)c1c([N+](=O)[O-])cc(C(F)(F)F)c(N)c1[N+](=O)[O-] | inactive |
| CCSC(=O)N(CC(C)C)CC(C)C | inactive |
| CCC(C)OC(=O)N1CCCCC1CCO (stereo not given) | inactive |
| COCCO | inactive |
| C=CCOC(Cn1ccnc1)c1ccc(Cl)cc1Cl (stereo not given) | inactive |
| CCCOC(=O)c1ccc(C(=O)OCCC)nc1 | inactive |
| CCCCOC(=O)C(C)Oc1ccc(Oc2ccc(C(F)(F)F)cn2)cc1 (stereo not given) | inactive |
| CCCCOCCOCCOCc1cc2c(cc1CCC)OCO2 | inactive |
| COC(=O)c1ccccc1C(=O)O | inactive |
| COc1nc(C)nc(NC(=O)NS(=O)(=O)c2ccccc2OCCCl)n1 | inactive |
| CCCN(CCC)C(=O)SCC | inactive |
| CCCCC(CC)CN1C(=O)C2C3C=CC(C3)C2C1=O (stereo not given) | inactive |
| O=C(Nc1ccc([N+](=O)[O-])cc1Cl)c1cc(Cl)ccc1O | inactive |
| CCC(O)=C1C(=O)CC(C(=O)O)CC1=O (stereo not given) | inactive |
| Cc1nn(C)c(Oc2ccccc2)c1C=NOCc1ccc(C(=O)OC(C)(C)C)cc1 | inactive |
| COc1c(Cl)ccc(Cl)c1C(=O)O | inactive |
| Oc1ccc(C(c2ccc(O)cc2)C(Cl)(Cl)Cl)cc1 | inactive |
| COC(=O)c1ccccc1S(=O)(=O)NC(=O)Nc1nc(OC(F)F)cc(OC(F)F)n1 | inactive |
| COC(=O)c1ccc(CNS(C)(=O)=O)cc1S(=O)(=O)NC(=O)Nc1nc(OC)cc(OC)n1 | inactive |
| N#CSCSc1nc2ccccc2s1 | inactive |
| CCOC(=O)C(C)Oc1ccc(Oc2cnc3cc(Cl)ccc3n2)cc1 (stereo not given) | inactive |
| CCOC(=O)C(C)Oc1ccc(Oc2nc3ccc(Cl)cc3o2)cc1 (stereo not given) | inactive |
| COC(=O)c1cccc(C)c1S(=O)(=O)NC(=O)Nc1nc(OCC(F)(F)F)nc(N(C)C)n1 | inactive |
| CCCCCOC(=O)COc1cc(N2C(=O)C3=C(CCCC3)C2=O)c(F)cc1Cl | inactive |
| CCCCCCC(C)OC(=O)COc1nc(F)c(Cl)c(N)c1Cl (stereo not given) | inactive |
